Only some compounds are listed: those with a hit (about 7.3% of all), similar ones and a draw of the others.
Tau fluor cs = counter-screen for tau fibril formation inhibitors | Potency, µM (top dose mostly 57.7 µM), for the others: at the top dose activity change, negative = decrease | hit rate 0.93% among 280,000 | AID 1463 | tau K18 P301L Alexa594 fluorescence, heparin fibrillization; further: nearly all actives have a fitted effect of over 55% in size
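Human K18 P301L tau (15 uM unlabeled plus 0.24 uM Alexa 594-labeled, final) in 100 mM sodium acetate pH 7 was mixed with compound and 20 uM heparin and incubated 6 hr at 37 C.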
Tau fibril FP = blocks human tau fibril formation measured by polarization | P10636 | K18 P301L tau heparin fibrillization, Alexa594 FP, 6 h | Potency, µM (doses to about 57.7 µM), for inactives: at the top dose activity, negative = inhibition, usual class: inhibitors | hit rate 0.39% among 280,000; further: nearly all actives have a fitted effect of over 55% in size
Target sequence (P10636 561-689 P618L limits assumed): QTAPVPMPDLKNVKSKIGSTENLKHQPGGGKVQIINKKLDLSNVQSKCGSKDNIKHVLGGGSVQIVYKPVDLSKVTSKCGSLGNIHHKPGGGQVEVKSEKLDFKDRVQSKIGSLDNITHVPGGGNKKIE
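FP of Alexa 594-tau after heparin (20 uM) induction. Substrate: human K18 P301L, 15 uM unlabeled, 0.24 uM labeled. Buffer 100 mM sodium acetate pH 7. 6 hr, 37 C.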
Tau fibril ThT = tau fibrillization inhibition (ThT binding); AID 1460; P10636; Potency, µM (titrated, usually from 57.4 µM), for inactives: at the top dose activity, negative = inhibition, hits mostly inhibitors; hit rate 2.1% among 270,000; recombinant tau K18 P301L, heparin-induced fibrillization, ThT fluorescence; further: nearly all actives have a fitted effect of over 55% in size
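Fibril formation assay: tau K18 P301L at 15 uM with trace Alexa 594 label, heparin inducer 20 uM, pH 7 sodium acetate buffer, 37 C for 6 hr; endpoint ThT signal.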
Gal4-VP16 FLuc = inhibits Gal4-VP16 luciferase reporter, ROR gamma counter-screen | Drosophila S2 Gal4-VP16 UAS-luciferase, luminescence, 20 h | Potency, µM (series often up to 53.6 µM), for inactives: top-dose activity, negative = inhibition, hits mostly inhibitors | hit rate 3.5% among 310,000 | AID 2546;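 further: Gal4-VP16 expression switched on by copper sulfate through the metallothionein promoter; nearly all actives have a fitted effect of over 50% in size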
RORg inh = inhibitors of mouse ROR gamma transcriptional activity; AID 2551; Potency, µM (doses to about 53.6 µM), without a hit: at the top dose activity change, negative = inhibition, most hits filed as inhibitors; Drosophila S2 Gal4-RORgamma UAS-luciferase reporter, 20 h; hit rate 5.4% among 310,000; P51450; further: nearly all actives have a fitted effect of over 60% in size
Target sequence (P51450 whole entry, looked up, the tested form may be a part): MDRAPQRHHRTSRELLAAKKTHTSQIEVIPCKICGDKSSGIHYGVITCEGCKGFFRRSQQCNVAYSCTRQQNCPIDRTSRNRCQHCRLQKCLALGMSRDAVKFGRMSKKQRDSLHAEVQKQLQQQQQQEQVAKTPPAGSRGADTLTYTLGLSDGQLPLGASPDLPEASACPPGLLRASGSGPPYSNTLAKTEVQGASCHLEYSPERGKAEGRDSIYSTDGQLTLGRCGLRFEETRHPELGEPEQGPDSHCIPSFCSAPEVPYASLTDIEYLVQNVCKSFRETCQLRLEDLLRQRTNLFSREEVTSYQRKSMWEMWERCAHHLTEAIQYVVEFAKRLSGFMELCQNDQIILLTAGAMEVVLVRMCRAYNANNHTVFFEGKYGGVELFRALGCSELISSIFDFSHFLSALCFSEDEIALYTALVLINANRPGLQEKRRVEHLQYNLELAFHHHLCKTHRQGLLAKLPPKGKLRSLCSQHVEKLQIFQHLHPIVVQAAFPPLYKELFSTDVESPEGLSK
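Drosophila S2 cells stably expressing Gal4-DBD/mouse RORγ fusion under metallothionein promoter plus UAS-luciferase; compound 1 h, then 700 uM CuSO4 induction for 20 h at ambient temperature; inhibition read as reduced luminescence.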
Starred values were filed as active, the others as inactive; ? = inconclusive; . = not tested or not shown; [ ] = remark or other dose. The call rests on the fitted dose curve; in most records, active means well fitted curve in the direction sought with a large enough effect; inconclusive means small, poorly fitted or top-dose-only effect, or another doubt; inactive means no such curve, though single readings can be large; an effect the other way counts as inactive or inconclusive. On the % scale 0 is the no-effect control and ±100 the full control effect; potency means the concentration at half of the fitted maximal effect.

SMILES	Tau fluor cs	Tau fibril FP	Tau fibril ThT	Gal4-VP16 FLuc	RORg inh
COc1cc(C(=O)Nc2nc3c(s2)Cc2c(Br)ccc(OC)c2-3)cc(OC)c1OC	-30%	-10%	?	.	.
Oc1cc(OCc2ccccc2)ccc1-c1[nH]ncc1-c1ccccc1	10µM*[quencher]	25µM*	-13%	?	10µM*
CCOc1ccc(CCNC(=O)c2oc(=O)c3ccccc3c2-c2ccc(C)cc2)cc1OCC	-19%	-7%	-15%	.	.
CCc1cccc(NC(=O)C2CCCN2S(=O)(=O)c2ccc3c(c2)CC(C)N3C(C)=O)c1 (centres undefined)	.	.	.	-3%	0%
CN1CCN(C2=C(Cl)C(=O)N(c3ccc(Cl)cc3)C2=O)CC1	?	?	25µM*	6%	11%
O=S(=O)(Nc1cc2nc3ccccc3nc2n1Cc1ccccc1)c1ccc(Cl)cc1	14µM*[quencher]	?	?	?	?
CC(C)c1ccc(C(=O)NC(=S)NCc2cccnc2)cc1	-12%	9%	-14%	?	2.8µM*
Cc1nn2c(NCc3ccccn3)cc(C(C)(C)C)nc2c1-c1ccccc1	?	?	-13%	2.2µM*	0.25µM*
COc1ccccc1CNC(=O)c1ccccc1C(=O)NC(CC(C)C)C(=O)NCc1ccccc1OC (centres undefined)	.	.	.	-2%	7%
NS(=O)(=O)c1ccc(N/N=C/c2ccc(C(=O)O)cc2)c([N+](=O)[O-])c1	-20%	-4%	11µM*	1%	-7%
CCS(=O)(=O)c1ccc(N=Nc2ccc(O)c3ncccc23)c(OC)c1	?	15%	?	16µM*	7.1µM*
O=C(NC(=S)NCc1ccco1)c1ccccc1	-7%	-2%[2.34 µM]	7%	3%	13%
CCOc1cc(NC(=S)NCc2ccco2)c(OCC)cc1NC(=O)C1CC1	-15%	14%	-5%	?	11µM*
COc1ccc(-c2cc(C(C)=O)c(C)n2CCC(=O)NCc2ccccc2OC)cc1	7%	6%	-1%	.	.
Cc1ccc2cc(/C=N/NC(=O)c3ccccc3O)c(Cl)nc2c1	?	-8%	?	?	2.8µM*
C=CCn1c(-c2ccc3ncccc3c2)n[nH]c1=S	12%	1%	.	?	?
O=C(NNC(=O)c1ccccc1O)c1cccc(Br)c1	.	.	.	-7%	5µM*
CC1=Nc2ccccc2/C1=C\c1nc(-c2ccccc2)oc1O	7.9µM*[quencher]	?	5µM*	10%	32%
CN(C)S(=O)(=O)c1ccc(C(=O)NCCOc2ccccc2)cc1	-7%	-1%	-10%	?	-2%
CCc1ccc(NC(=O)CSc2nc(=O)n(Cc3ccncc3)c3c2CCC3)cc1	-7%	-6%	-1%	.	.
CC(C)(C)NS(=O)(=O)c1ccc2[nH]c3c(c2c1)CCCCC3	.	.	.	-8%	-20%
CS(=O)(=O)c1nc(-c2ccccc2)cc(-c2ccccc2)c1C#N	-1%	-1%	-15%	?	10µM*
COc1cc(NC(=O)CCNS(=O)(=O)c2ccc3c(c2)CCN3C(=O)C2CC2)cc(OC)c1	-18%	-5%	-9%	.	.
CCc1nn2c(=O)cc(COC(=O)c3cccc(NC(=O)COc4ccccc4F)c3)nc2s1	-12%	4%	?	.	.
COc1ccc(NC(=S)NC(=O)CC(C)C)c(OC)c1	-10%	2%	-4%	?	?
SMILES	Tau fluor cs	Tau fibril FP	Tau fibril ThT	Gal4-VP16 FLuc	RORg inh
CCCCCCCCC(=O)NNC(=O)c1c(O)c2ccccc2n(CC)c1=O	-14%	1%	-12%	-2%	-11%
CC1(C)CCC(C)(C)NC(=S)N1	2%	7%	-2%	?	8.9µM*
CCOC(=O)N1CCc2c(sc3c2c(=O)n(Cc2ccccc2)c(=O)n3CC(=O)Nc2ccc(F)cc2)C1	?	10µM*	8%	.	.
C=CCOc1ccc(CNc2ccc3[nH]c(=O)[nH]c3c2)cc1OCC	7%	13%	0%	3%	37%
CCc1c(C)c(C#N)c2nc3ccccc3n2c1Cl	-5%	-13%	?	7%	2.8µM*
O=C(CNC(=O)c1nc[nH]c1C(=O)N1CCc2ccccc2C1)OCc1ccccc1	.	.	.	?	14µM*
CCOc1cc([N+](=O)[O-])cc(/C=C2/NC(=O)N(Cc3ccccc3F)C2=O)c1O	?	-3%	14µM*	-7%	9%
CC1(C(=O)NNC(=S)NCc2ccco2)CC1(Cl)Cl (centres undefined)	2%	5%	-3%	-2%	8.9µM*
COc1ccc(NC(=O)O/N=C/c2c(C)nn(C(C)(C)C)c2C)cc1	-22%	-4%	?	11µM*	2.5µM*
Cc1nn(C)c(C(=O)Nc2ccc(Cl)c([N+](=O)[O-])c2)c1Cl	-2%	-4%	-3%	-5%	41%
CCCCC1S/C(=N/N=C/c2ccco2)NC1=O (centres undefined)	1%	12%	-4%	2µM*	0.45µM*
CC(=O)OCC1O[C@@H](O[C@@H]2C[C@H]3C(C)(C)[C@H](OC(C)=O)CC[C@]3(C)[C@H]3CC[C@]45C[C@]4(CC[C@H]5[C@@H](C)C[C@@H](O)[C@H](O)C(C)(C)O)[C@@]32C)[C@H](O)[C@@H](O)[C@@H]1O (some centres undefined)	-3%	-5%	1%	3.2µM*	0.89µM*
O=C(O)CCCC(=O)Nc1ccc(N=Nc2ccccc2)cc1	-14%	-12%	?	-10%	2%
NS(=O)(=O)c1ccc(CCNCc2cc(Br)ccc2OCc2ccccc2F)cc1	-26%	-8%	-18%	13µM*	-18%
O=C(/C=C/c1ccc(Cl)cc1Cl)Nc1cccc(S(=O)(=O)NC2=NCCC2)c1	?	?	12%	8.9µM*	7.1µM*
CCOc1ccc(C(=O)Nc2ccc(-c3cc4ccccc4oc3=O)cc2)cc1Br	-4%	?	?	.	.
CCOC(=O)CN1C(=O)N[C@@H](c2cccc(C(F)(F)F)c2)[C@H](C(=O)OC)[C@H]1C	3%[11.6 µM]	0%[11.6 µM]	0%[11.5 µM]	.	.
Cc1ccc(C)c(C(=O)Nc2nc3ccccc3[nH]2)c1	.	.	.	-4%	-30%
Fc1ccc(CNC(=S)Nc2ccccc2Cl)cc1	-1%	-2%	2%	?	11µM*
N#Cc1ccc2c(c1)C[C@]1(CCCCN3C(=O)c4ccccc4C3=O)Oc3cc(-c4ccccc4)oc(=O)c3[C@H]2O1	.	.	.	-8%[10 µM]	2%[10 µM]
Cc1ccc(NC(=O)CN2CCN(C)CC2)cc1Br	.	.	.	3%	13%
CCOC(=O)c1ccc(N=c2ssnc2Cl)cc1	-18%	?	28µM*	?	-40%
CCCCc1ccc(NC(=S)NCc2ccccc2OC)cc1	-22%	-4%	-6%	-30%[10 µM]	2µM*
COC(=O)c1cccc(-n2nnnc2SCC(=O)Nc2nc3c(s2)CCCC3)c1	?	4%	?	2%	-42%
CCN(CC)CCOC(=O)c1ccc(Nc2c3c(nc4ccccc24)CCC3)cc1	-21%	-3%	-11%	.	.
O=C(N/N=C/c1cccs1)c1cncc(Br)c1	-14%	2%	?	2µM*	1µM*
CC(C)NC(=O)C(c1ccc(F)cc1)N(C(=O)CCC(=O)Nc1ccccn1)C1CCCC1 (centres undefined)	.	.	.	?	1%
Cc1cccc(NC(=O)c2c(NC(=O)c3ccccc3)sc3c2CCC3)c1	-22%	-6%	-8%	.	.
S=c1[nH]nc(-c2ccccc2Cl)n1Cc1ccccc1	-6%	3%	-6%	?	2.8µM*

Screening results as filed in PubChem.
